From PubChem BioAssay
The list is not random: actives were taken first. Their share in the collection is about 22%.
CYP2C9 activ – increases human cytochrome P450 2C9 activity; P11712; recombinant CYP2C9, luciferin-H conversion, luminescence; hits give high values; factor 1 = untreated enzyme, 0 = blocked; activation factor at 5 µM; 1.4% of 96,000 active;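 active = activation factor of 2 or more for CYP2C9 at a 5 µM dose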;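 note: 0 = sulfaphenazole-blocked wells and 1 = vehicle-only wells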
Target sequence (P11712 whole entry, looked up): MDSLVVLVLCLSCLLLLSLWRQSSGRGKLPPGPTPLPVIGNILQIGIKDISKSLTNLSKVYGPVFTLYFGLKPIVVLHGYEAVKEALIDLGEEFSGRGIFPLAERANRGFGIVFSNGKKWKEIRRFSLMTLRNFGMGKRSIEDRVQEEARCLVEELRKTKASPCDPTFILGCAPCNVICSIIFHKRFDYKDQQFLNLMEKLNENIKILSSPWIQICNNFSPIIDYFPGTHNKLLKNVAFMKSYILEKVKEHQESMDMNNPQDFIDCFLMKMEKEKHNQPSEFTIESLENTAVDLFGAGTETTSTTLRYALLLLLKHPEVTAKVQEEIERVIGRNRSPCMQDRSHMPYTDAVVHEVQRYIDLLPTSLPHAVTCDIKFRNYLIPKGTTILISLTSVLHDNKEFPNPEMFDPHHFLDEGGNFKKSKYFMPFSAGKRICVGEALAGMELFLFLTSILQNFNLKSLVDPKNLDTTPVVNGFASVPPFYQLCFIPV
Measles CPE – protection of cells from measles virus. AID 841. protection (pct of control), % at 4 µM. Measles virus-infected cells, CPE protection, absorbance. 1.5% of 140,000 active; in the data active = protection mostly above about 24%, no sharp cut-off; inactive = mostly below about 26%
CYP2C19 inh – blocks human cytochrome P450 2C19; P33261; CYP2C19 Supersomes, luciferin-H EGE luminescence, 30 min; inhibition, % at 5 µM; 21% of 96,000 active; AID 778;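 active = CYP2C19 inhibition above a set limit at 5 µM in the primary screen, cut at about 50% in these data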;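 note: plate controls were negative control wells for no effect and 2.5 mM tranylcypromine positive control for full effect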
CYP2C9 inh – blocks human cytochrome P450 2C9; AID 777; CYP2C9 Supersomes, luciferin-H conversion, luminescence; inhibition, % at 5 µM; 20% of 96,000 active; P11712;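 active = blocking of liver enzyme CYP2C9 beyond about 50% at 5 µM, limit read from the data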
CYP2C19 activ – cytochrome P450 2C19 (human) activation; P33261; recombinant CYP2C19, luciferin-H EGE luminescence; hits give high values; 0 = fully inhibited enzyme, 1 = untreated enzyme; activation factor at 5 µM; 96,000 tested, under 10 active;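 active = activation factor of at least 2 at 5 µM in the primary screen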;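 note: 0 = wells with 2.5 mM tranylcypromine and 1 = vehicle-only wells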
An asterisk follows results filed as active; . = no result shown.

SMILES	CYP2C9 activ	Measles CPE	CYP2C19 inh	CYP2C9 inh	CYP2C19 activ
O=C(CSc1nnc(-c2cnccn2)n1Cc1ccco1)c1ccccc1	0.6	1	35	38	0.7
c1ccc(CSCc2cn3ccsc3n2)cc1	1	20	7	4	0.9
CC1(NC(=O)CC[N+](C)(C)CCO)CS(=O)(=O)CC1S(=O)(=O)[O-] (centres undefined)	.	5	.	.	.
O=C(NCc1ccccn1)c1ccc(CNS(=O)(=O)c2cccc(Cl)c2)cc1	.	27	.	.	.
Cc1nc(C(=O)Nc2cccc(Cl)c2Cl)nn1-c1cc(OC(C)C)c(Cl)cc1Cl	0.2	17	-6	82*	1.1
CC(C)C(=O)NC(=S)Nc1ccc(S(=O)(=O)NC(C)(C)C)cc1	0.5	8	37	50*	0.6
COc1ccc(OC)c(NC(=O)C23CCC(C)(C(=O)C2)C3(C)C)c1 (centres undefined)	2.3*	6	28	-130	0.7
COc1ccccc1NC(=O)CCSCCC(=O)Nc1ccccc1OC	.	9	.	.	.
O=C(O)c1cccc(COc2ccc(CO)cc2Cl)c1	0.1	13	99*	94*	0
COCc1cc(Sc2cccc(Cl)c2Cl)nc(-c2ccccc2)n1	0.8	15	6	22	0.9
O=[N+]([O-])c1cc(/C=N/OCc2c(Cl)cccc2Cl)ccc1N1CCOCC1	0.6	7	7	37	0.9
COc1ccccc1N1CCN(C(=O)c2ccncc2)CC1	0.1	11	100*	86*	0
CCc1ccc(C2CC(c3cccc(OC)c3)n3nc(N)nc3N2)cc1 (centres undefined)	1	.	12	5	0.9
Cn1nc(-c2ccc(Cl)cc2)c2cc(C(=O)NCCN3CCOCC3)sc21	0.3	2	49	70*	0.5
O=C(Cn1cncc1-c1ccc([N+](=O)[O-])cc1)Nc1ccccc1F	.	13	.	.	.
CCC(=O)c1ccc(O)c(CC=C(C)C)c1	0.4	0	58*	64*	0.4
O=C(Nc1c(F)cc(F)cc1Br)c1cc(-c2ccc(O)cc2)on1	1.6	11	87*	-58	0.1
CCOC(=O)NC1(C(F)(F)F)NC(=O)N(C2CCCCC2)C1=O (centres undefined)	0.8	11	16	16	0.8
Cc1cccc(N2C(=O)c3cccc4c(N(C)CCO)ccc(c34)C2=O)c1	0.9	9	26	7	0.7
CCOc1cccc(OCCOCCN2CCCC2)c1	1.1	7	-2	-11	1
CC(=O)c1cccc(NC(=O)C2CCN(S(=O)(=O)c3cccs3)CC2)c1	0.3	13	92*	68*	0.1
O=C(O)c1cc(-c2ccc3c(c2)OCO3)nc2ccccc12	0.6	13	-2	40	1
O=C(CSc1ccc(Cl)cc1)N1CCC(c2nc3ccccc3s2)CC1	0.5	13	25	54*	0.8
COC(=O)c1c(NC(=O)CN2CCC3(O)CCCCC3C2c2cc(OC)ccc2OC)sc(C)c1C (centres undefined)	.	9	.	.	.
CC(C)(C)NC1=CC(=O)OC12CCCCC2	1	4	-8	-4	1.1
SMILES	CYP2C9 activ	Measles CPE	CYP2C19 inh	CYP2C9 inh	CYP2C19 activ
CSc1nnnn1-c1cccc(O)c1	2.4*	6	22	-142	0.8
COc1ccc(CN(C(=O)CN2C(=O)C(C)Oc3ccccc32)C2CCCC2)c(OC)c1 (centres undefined)	0.1	14	81*	88*	0.2
COc1cc(/C=N/NC(=O)CNC(=O)c2ccccc2)ccc1OC(=O)c1cccs1	0.6	6	27	38	0.7
Cn1c(=O)n(Cc2ccc(F)cc2)c(=O)c2c1nc1n2CCCN1C1CCCCC1	1	17	12	2	0.9
Cc1cc[n+]2cc(-c3cccc([N+](=O)[O-])c3)c(-c3cccc([N+](=O)[O-])c3)cc2c1	.	3	.	.	.
Cn1c(=O)c2c(nc(CN3CCN(CCO)CC3)n2Cc2cccc3ccccc23)n(C)c1=O	0.7	0	41	35	0.6
NC(=O)c1cc2n(n1)C(C(F)(F)F)CC(c1ccco1)N2 (centres undefined)	1.2	10	-8	-17	1.1
COc1cccc(OC)c1OCC(O)CN1CCN(c2ccccc2)CC1 (centres undefined)	1.1	9	3	-14	1
C/C(=N/NC(=O)CNC(=O)Cc1ccccc1)c1ccco1	.	14	.	.	.
Cc1ccc(S(=O)(=O)N2CCC(O)(c3cccnc3)CC2)cc1	2.1*	12	54*	-114	0.5
CCCCOc1cccc(C(=O)N(Cc2ccco2)C2CCS(=O)(=O)C2)c1 (centres undefined)	0.2	15	46	82*	0.5
CCn1cnc2c1c(=O)n(Cc1nnc3n1-c1ccccc1SC3)c(=O)n2Cc1ccccc1	0.8	3	28	25	0.7
CCc1ccc(OCC(=O)NC(NC(=S)Nc2ccc(Cl)cc2)C(Cl)(Cl)Cl)cc1 (centres undefined)	.	3	.	.	.
COc1ccc(N(CC(=O)Nc2cccc(C)c2C)S(=O)(=O)c2c(C)n[nH]c2C)cc1	0.5	10	54*	51*	0.5
CCOc1ncccc1C(=O)OCC(=O)NCCc1ccccc1	0.8	1	68*	16	0.3
OC(Cn1cncn1)c1ccc(Cl)cc1Cl (centres undefined)	0.4	9	98*	56*	0
CCC(=O)N1CCc2cc(S(=O)(=O)NCCCN3CCN(Cc4ccccc4)CC3)ccc21	0.7	2	19	25	0.8
O=C(Nc1ccc(Cl)cc1)c1cccnc1N1CCCCC1	0.2	3	79*	78*	0.2
Cc1ccc(NC2=C(N3CCOCC3)C(=O)c3ccccc3C2=O)cc1	0.4	13	44	57*	0.6
O=C(/C(=C/c1ccc(Cl)cc1)c1nc2ccccc2[nH]1)c1cccs1	0	11	76*	99*	0.2
Cc1ccc(S(=O)(=O)c2c(C)nn(C(C)(C)C)c2OC(=O)c2ccc(Br)o2)cc1	0	13	70*	95*	0.3
CCn1c(N2CCN(CC(=O)c3c[nH]c4ccccc34)CC2)nc2c1c(=O)[nH]c(=O)n2C	0.5	3	37	54*	0.6
Cc1ccc(-c2nnc(SCc3ccc(C#N)cc3)n2Cc2ccco2)cc1	0.7	16	11	32	0.9
O=C(CN1C(=O)C2C3C=CC(C3)C2C1=O)Nc1nc(SCc2ccc(Cl)cc2)n[nH]1 (centres undefined)	0.7	6	60*	32	0.4
CN(C)CCNC(=O)c1cc2cc(Br)ccc2oc1=O	0.6	5	18	44	0.8
SMILES	CYP2C9 activ	Measles CPE	CYP2C19 inh	CYP2C9 inh	CYP2C19 activ
CCNC(=S)N/N=C/c1sc(N2CCCCC2)nc1-c1cccs1	.	9	.	.	.
COc1ccc(-c2[nH]ncc2/C=C(/C#N)C(=O)NC2CCCCCC2)cc1	0.7	14	17	33	0.8
Cn1c(Cn2cnc3ccccc32)nnc1SCc1ccccc1	0.8	3	33	23	0.7
COc1cc(/C(C#N)=C/c2ccccc2)c([N+](=O)[O-])cc1OC	.	14	.	.	.
CCCCC(=O)Nc1cccc(NC(=O)c2ccccc2Br)c1	0.3	11	58*	73*	0.4
COc1ccc(NC(=O)CSc2nc3ccccc3c(=O)n2CCC(=O)N2CCCCC2)cc1	.	2	.	.	.
C/C(=N\OCC(=O)N/N=C/c1ccccc1O)c1cccs1	1.4	33	48	-41	0.5
Cc1cc(C)c(-c2csc(NC(=O)c3n[nH]c(=O)c4ccccc34)n2)c(C)c1	.	62*	.	.	.
CNc1cc(N2CCCCCC2)ccc1[N+](=O)[O-]	0.5	13	51*	47	0.5
O=C(CCCN1CC=C(n2c(=O)[nH]c3ccccc32)CC1)c1ccc(F)cc1	.	0	.	.	.
